The record followed here is the antibiotic and cytotoxicity screens of Wong et al. (2023).

The whole screen tested about 39,000 compounds, of which about 1,500 (3.8%) were called active. Many of the other results were omitted from the sample, so actives are more common in it than they were.

This test has as its system HSkMC (human skeletal muscle cells). As to the kind of experiment: cytotoxicity call (relative viability < 0.9). The note with it: 10 µM.
Turning to `O=C(O)[C@]1(O)C[C@@H](O)[C@@H](O)[C@H](O)C1`, the cytotoxicity call is “inactive”.
On to `c1ccc2c(CSc3nc4ccccc4s3)cccc2c1`, for which the cytotoxicity call is “inactive”.
With `COc1ccccc1C#Cc1cnc2c(c1)C(=O)N([C@H](C)CO)C[C@@H](C)[C@H](CN(C)C(=O)c1ccc3c(c1)OCO3)O2`, the cytotoxicity call is “inactive”.
Regarding `COc1ccc(NC(=O)Nc2ccc3c(c2)C(=O)N([C@H](C)CO)C[C@@H](C)[C@@H](CN(C)Cc2ccc(C(F)(F)F)cc2)O3)cc1`, the cytotoxicity call was “inactive”.
Regarding `CC(C)CC#Cc1ccc2c(c1)O[C@@H](CN(C)S(=O)(=O)c1ccc(F)cc1)[C@@H](C)CN([C@@H](C)CO)S2(=O)=O`, the cytotoxicity call is “inactive”.
Regarding `C[C@@H]1CN([C@H](C)CO)C(=O)c2cc(NC(=O)Nc3cccc4ccccc34)ccc2O[C@H]1CN(C)C(=O)Nc1cccc2ccccc12`, the cytotoxicity call was “inactive”.
In the case of `O=C(Nc1cc(Cl)ccc1Cl)c1cc(Cl)ccc1NS(=O)(=O)c1ccc(Cl)c([N+](=O)[O-])c1`, the cytotoxicity call was “inactive”.
With `Cn1c(Nc2ccc(C(F)(F)F)cc2)nc2cc(Oc3ccnc(-c4ncc(C(F)(F)F)[nH]4)c3)ccc21`, the cytotoxicity call was “active”.
In the case of `O=C(C[C@@H]1CC=CCC[C@@H](Cc2ccc(F)cc2)C(=O)OC[C@H](Cc2c[nH]c3ccccc23)NC1=O)N[C@@H](CO)Cc1ccccc1`, the cytotoxicity call was “inactive”.
As for `CCc1oc2ccccc2c1C(=O)c1cc(Br)c(O)c(Br)c1`, the cytotoxicity call is “inactive”.
Regarding `COC(=O)[C@]12CCC(C)(C)C[C@H]1[C@H]1C(=O)C=C3[C@@]4(C)C=C(C#N)C(=O)C(C)(C)[C@@H]4CC[C@@]3(C)[C@]1(C)CC2`, the cytotoxicity call is “active”.
As to `CN(C)CCOC(=O)COc1ccc(Cl)cc1.Cl`, the cytotoxicity call is “inactive”.
In the case of `C[C@@H]1CN([C@@H](C)CO)C(=O)c2cc(NC(=O)Nc3ccc(C(F)(F)F)cc3)ccc2O[C@@H](C)CCCCO[C@@H]1CN(C)S(=O)(=O)c1cn(C)cn1`, the cytotoxicity call was “inactive”.
As to `COc1ccc(S(=O)(=O)Nc2ccc3c(c2)CC(=O)N([C@H](C)CO)C[C@@H](C)[C@@H](CN(C)C)O3)cc1`, the cytotoxicity call was “inactive”.
As for `COc1ccccc1NC(=O)N(C)C[C@H]1Oc2ncc(C#CCN(C)C)cc2C(=O)N([C@@H](C)CO)C[C@H]1C`, the cytotoxicity call is “inactive”.
The value for `CC(=O)NC1C(O)CC(O)(C(=O)O)OC1C(O)C(O)CO` (stereo unspecified) was “inactive”.
The value for `C[C@@H]1CN([C@H](C)CO)C(=O)c2cc(NC(=O)Cc3cn(C)c4ccccc34)ccc2O[C@H]1CN(C)Cc1ccc(Oc2ccccc2)cc1` was “inactive”; that for `C[C@@H]1CN([C@H](C)CO)C(=O)c2cc(NS(=O)(=O)c3ccc(Cl)cc3)ccc2O[C@H]1CN(C)Cc1ccc(Oc2ccccc2)cc1` was “active”; that for `CC1=C(C(=O)OCCN(Cc2ccccc2)c2ccccc2)[C@H](c2cccc([N+](=O)[O-])c2)C(P2(=O)OCC(C)(C)CO2)=C(C)N1` was “inactive”.
For `CCNC(=O)c1cc2c(c(-c3cccc(-c4cccc(F)c4)c3)n1)[C@@H](CCO)N([S@](=O)C(C)(C)C)C2` the value was “inactive”; for `O=C(CN1CCOCC1)NCC[C@H]1CC[C@H](NC(=O)c2ccccc2F)[C@@H](CO)O1`, “inactive”; for `COc1cc(NC(=O)Cn2cnc3c2c(=O)n(C)c(=O)n3C)cc(OC)c1OC`, “inactive”.
Turning to `COc1ccc(NC(=O)Nc2ccc3c(c2)C(=O)N([C@@H](C)CO)C[C@@H](C)[C@@H](CN(C)Cc2ccc(C(=O)Nc4ccccc4N)cc2)O3)cc1`, the cytotoxicity call is “inactive”.
As for `C[C@@H]1CN([C@H](C)CO)C(=O)Cc2cc(NS(=O)(=O)c3cn(C)cn3)ccc2O[C@@H]1CN(C)C(=O)Nc1ccccc1`, the cytotoxicity call was “inactive”.
The value for `C[C@H]1CN([C@@H](C)CO)C(=O)Cc2cc(NC(=O)Cc3ccccc3)ccc2O[C@H]1CN(C)C(=O)Nc1cccc2ccccc12` was “inactive”.
For `O=C1CSC(/N=C/c2ccccc2O)=NN1`, the cytotoxicity call is “active”.
`C=CC[C@H](CC(=O)N(CCO)Cc1ccccc1)C(=O)N[C@@H](COC(=O)[C@H](CC=C)CC(=O)OC(C)(C)C)Cc1c[nH]c2ccccc12`: the cytotoxicity call was “inactive”.
`C[C@@H]1CN([C@H](C)CO)C(=O)c2cc(NC(=O)C3CCCCC3)ccc2O[C@@H](C)CCCCO[C@@H]1CN(C)C(=O)c1ccccc1`: the cytotoxicity call was “inactive”.
On to `COc1ccc(S(=O)(=O)N(C)C[C@H]2Oc3ccc(NS(=O)(=O)c4cn(C)cn4)cc3CC(=O)N([C@@H](C)CO)C[C@@H]2C)cc1`, for which the cytotoxicity call was “inactive”.
On to `COc1ccc2c3c([nH]c2c1)[C@@H](CO)N(Cc1ccc(cc1)Cl)C[C@]13CCN(CC1)Cc1nccs1`, for which the cytotoxicity call was “inactive”.
As for `C[C@H]1CN([C@@H](C)CO)C(=O)c2cccc(NC(=O)c3ccc(-c4nccs4)cc3)c2O[C@H]1CN(C)C(=O)Nc1ccc(C(F)(F)F)cc1`, the cytotoxicity call was “inactive”.
For `CSc1nc(=O)c(C)n[nH]1` the value was “inactive”.
On to `O=C1O[C@@H](c2ccccc2)[C@@H](c2ccccc2)N2[C@@H](c3ccccc3OCCO)[C@]3(C(=O)Nc4ccc(C#CC5=CCCCC5)cc43)[C@@H](C(=O)O)[C@H]12`, for which the cytotoxicity call was “inactive”.
Regarding `C[C@@H]1CN([C@H](C)CO)C(=O)c2c(c3ccccc3n2C)-c2ccccc2CO[C@@H]1CN(C)Cc1ccc(C(F)(F)F)cc1`, the cytotoxicity call was “active”.
Take `C[C@@H]1CN([C@H](C)CO)S(=O)(=O)c2ccc(C3=CCCC3)cc2O[C@H]1CN(C)S(=O)(=O)c1cn(C)cn1`: the cytotoxicity call is “inactive”.
Consider `C[C@H](CO)N1C[C@H](C)[C@H](CN(C)Cc2ccc(C(=O)O)cc2)OCCCC[C@H](C)Oc2ccc(NC(=O)Nc3ccccc3)cc2C1=O`, for which the cytotoxicity call is “inactive”.
For the compound `C[C@@H]1CN([C@H](C)CO)C(=O)c2cc(NC(=O)Nc3ccc(F)cc3)ccc2O[C@H]1CN(C)Cc1ccc(Cl)c(Cl)c1`, the cytotoxicity call is “inactive”.
For `C[C@H]1CCCCO[C@@H](CN(C)Cc2ccccc2)[C@@H](C)CN([C@@H](C)CO)C(=O)c2cc(NC(=O)Nc3ccc(F)cc3)ccc2O1` the value was “active”; for `C[C@@H]1CCCCO[C@@H](CN(C)C(=O)Nc2ccc(F)cc2)[C@@H](C)CN([C@H](C)CO)C(=O)c2cc(NC(=O)C3CCCCC3)ccc2O1`, “inactive”; for `OC[C@H]1CC[C@@H]2O[C@H](CCc3ccc(C#CCc4ccccc4)cc3)[C@@H](n3cc(-c4ccccc4)nn3)C[C@@H]2O1`, “inactive”.
On to `CC(C)(C)S(=O)N1Cc2cc(C(=O)N3CCN(Cc4ccccc4)CC3)nc(-c3cccc(-c4cc5ccccc5o4)c3)c2[C@H]1CCO` (stereo partly specified), for which the cytotoxicity call is “active”.
In the case of `CN1C(=O)C[C@H](C(=O)O)[C@H]1c1cccnc1`, the cytotoxicity call was “inactive”.
On to `CCCCc1c(C)nc2ccc(Br)cc2c1SC(N)N`, for which the cytotoxicity call is “inactive”.
Consider `C1CCC(C(CC2CCCCN2)C2CCCCC2)CC1.O=C(O)C=CC(=O)O` (stereo unspecified), for which the cytotoxicity call was “active”.
`C[C@H](CO)N1C[C@H](C)[C@H](CN(C)C(=O)NC2CCCCC2)OCCCC[C@H](C)Oc2ccc(NC(=O)Nc3ccc4c(c3)OCO4)cc2C1=O`: the cytotoxicity call is “inactive”.
The value for `C[C@@H]1CN([C@H](C)CO)C(=O)Cc2cc(NC(=O)C3CCCCC3)ccc2O[C@H]1CN(C)C(=O)Nc1ccc(C(F)(F)F)cc1` was “inactive”.
The value for `CCOC(=O)c1c(CN2CCN(Cc3ccccc3)CC2)n(-c2ccccc2)c2cc(Br)c(O)cc12` was “inactive”.
In the case of `Cc1noc(C)c1S(=O)(=O)Nc1ccc2c(c1)CC(=O)N([C@@H](C)CO)C[C@@H](C)[C@H](CN(C)Cc1ccc(-c3ccccc3)cc1)O2`, the cytotoxicity call is “active”.
Consider `C[C@H]1CN([C@@H](C)CO)C(=O)c2cc(-c3cccc(C#N)c3)cnc2O[C@@H]1CN(C)C(=O)c1cnccn1`, for which the cytotoxicity call was “inactive”.
Take `C[C@@H]1CN([C@H](C)CO)C(=O)Cc2cc(NC(=O)Nc3ccc(C(F)(F)F)cc3)ccc2O[C@@H]1CN(C)C(=O)NC1CCCCC1`: the cytotoxicity call is “active”.
With `C[C@@H]1O[C@@H](O[C@H]2[C@H](OC(=O)[C@]34CCC(C)(C)C[C@H]3C3=CC[C@H]5[C@@]6(C)CC[C@H](O[C@@H]7O[C@H](CO)[C@@H](O)[C@H](O)[C@H]7O)C(C)(C)[C@@H]6CC[C@@]5(C)[C@]3(C)C[C@H]4O)OC[C@H](O)[C@@H]2O)[C@H](O)[C@H](O[C@@H]2OC[C@H](O)[C@H](O)[C@H]2O)[C@H]1O[C@@H]1OC[C@@H](O)[C@H](O[C@@H]2OC[C@H](O)[C@H](O)[C@H]2O)[C@H]1O`, the cytotoxicity call is “inactive”.
For `C[C@@H]1CN([C@@H](C)CO)C(=O)c2cccc(NC(=O)Nc3ccc(F)cc3)c2O[C@H]1CN(C)Cc1ccc(-c2ccccc2)cc1` the value was “active”; for `C[C@@H]1CCCCO[C@@H](CN(C)Cc2ccc(Cl)c(Cl)c2)[C@H](C)CN([C@H](C)CO)C(=O)c2cc(NS(=O)(=O)c3ccc(F)cc3)ccc2O1`, “active”.
`C[C@H]1CN([C@@H](C)CO)C(=O)c2c(c3ccccc3n2C)-c2ccccc2CO[C@H]1CN(C)Cc1ccccc1C(F)(F)F`: the cytotoxicity call is “inactive”.
For `C[C@H]1CN([C@@H](C)CO)C(=O)c2cccc(NC(=O)Nc3ccc(F)cc3)c2O[C@H]1CN(C)CC1CCCCC1`, the cytotoxicity call is “inactive”.
Regarding `C[C@@H]1CN([C@H](C)CO)C(=O)c2cccc(NC(=O)C3CCOCC3)c2O[C@@H]1CN(C)S(=O)(=O)c1cccs1`, the cytotoxicity call was “inactive”.
In the case of `C[C@H](CO)N1C[C@H](C)[C@H](CN(C)C(=O)NC2CCCCC2)Oc2c(NC(=O)Nc3cccc4ccccc34)cccc2C1=O`, the cytotoxicity call was “active”.
With `Cc1ccc(S(=O)(=O)Oc2ccc(/N=N/c3ccc(-c4ccc(/N=N/c5c(O)ccc6cc(S(=O)(=O)O)cc(S(=O)(=O)O)c56)c(C)c4)cc3C)cc2)cc1`, the cytotoxicity call was “inactive”.
Regarding `C[C@@H]1CN([C@@H](C)CO)S(=O)(=O)c2ccc(C#C[C@@H](C)O)cc2O[C@H]1CN(C)C(=O)c1ccncc1`, the cytotoxicity call is “inactive”.
For `COc1ccc(CN(C)C[C@H]2Oc3c(NC(=O)c4ccc(-c5nccs5)cc4)cccc3C(=O)N([C@H](C)CO)C[C@H]2C)cc1`, the cytotoxicity call was “inactive”.
For `C[C@@H]1CN([C@@H](C)CO)C(=O)c2cc(NC(=O)Nc3ccc(C(F)(F)F)cc3)ccc2O[C@H]1CN(C)S(=O)(=O)c1ccc(Cl)cc1` the value was “inactive”.
